The values below come from ChEMBL document CHEMBL3988442, “University of Dundee, Small-Polar-MMV Screening Library” (2021).

In all, about 48,000 compounds went through this assay and about 13,000 (27%) showed an effect of 50% or more. The list shows a part of the results.

The subject of the assay is Wolbachia pipientis. Put plainly: Anti-Wolbachia Cell-Based Screen. Format: functional. The arrangement: scale not given: in the data most compounds retested in dose-response had high values. As to conditions: 5 µM.
As to `COCCn1ccnc1C1CCN(c2cccc(C(=O)O)n2)CC1`, the “Percent Effect” value is recorded as -10.3%. The figure for `CC(C)C(=O)NC1COC2(CCN(Cc3cccnc3)CC2)C1.O=C(O)C(F)(F)F.O=C(O)C(F)(F)F` (stereo not drawn) is -8.179%; for `O=C(Cn1nnc(-c2cc3ccccc3o2)n1)N1CCOCC1` it is -8.281%; for `O=C(CN1CCCNC1=O)Nc1ccccc1C(=O)C1CCCC1` it is 8.695%. The figure for `Cc1ccc(CNC2(Cc3cc(-c4ccccn4)on3)COC2)o1` is -9.349%; for `CCn1ncc2c1C(COC)N(C(=O)c1cscn1)CC2.O=C(O)C(F)(F)F` (stereo not drawn) it is 99.84%. Then `COc1cccc(N2CCN(C(C(=O)O)c3ccc(OC)nc3)CC2)c1` (stereo not drawn), with -2.782%; and `Cc1csc(CN2CC[C@H]3O[C@H](C(=O)Nc4cccnc4)CC[C@H]32)n1.O=C(O)C(F)(F)F.O=C(O)C(F)(F)F`, with 273.2%; and `CCC(=O)N1CCN(C(=O)Nc2ccc(Cl)cc2)[C@H]2CS(=O)(=O)C[C@H]21`, with 20.51%. Take `COc1cccc(CC(=O)N2CCC(c3ccn4nccc4n3)CC2)c1`: the “Percent Effect” value was found to be 113.7%. `CCc1cc(=O)[nH]c2nnc(SCC(=O)OC)n12`: the “Percent Effect” value is recorded as -19.07%. The figure for `Cc1cc(S(=O)(=O)Nc2onc(C)c2C)c(C)s1` is -1.825%; for `CNC(=O)CCc1cc(C)nc(C2CCN(C3CCCCC3)CC2)c1` it is 132.7%.

On to `COCCN1CCOCC12CCN(C(=O)Cc1cccs1)CC2.O=C(O)C(F)(F)F`, for which the “Percent Effect” value worked out at 7.053%. The figure for `c1cncc(O[C@H]2COCCN(Cc3c[nH]c4ccccc34)C2)c1` is 0.3938%; for `COc1ncccc1CN1Cc2nccn2CC(CN2CCCC2)C1` (stereo not drawn) it is 87.46%; for `O=C(c1ccc(Cl)cc1)N1CCCn2nnc(Cn3cccn3)c2C1` it is 10.27%. For `CN1N=C(C(=O)Nc2cc(F)ccc2OCC2CCCO2)CCC1=O` (stereo not drawn), the “Percent Effect” value came out at 0.7919%. Consider `COCC1CN(C(=O)c2ccnnc2)Cc2ncnn2C1` (stereo not drawn), for which the “Percent Effect” value is recorded as 0.09306%. The figure for `CC(Cn1ccnc1)NC(=O)N1CCN(Cc2cccs2)CC1` (stereo not drawn) is 97.63%; for `Cn1cc(C2(C)CN(Cc3ccc(N4CCCC4)nc3)CCO2)cn1` (stereo not drawn) it is -5.624%; for `CCC[C@@H]1CN(Cc2ccc(N(C)C)nc2)C[C@H]1N(C)C` it is -0.1894%. On to `Cc1ccc(CN2CC[C@H]3[C@H]2CC(=O)N3c2ccsc2)o1.O=C(O)C(F)(F)F`, for which the “Percent Effect” value was 12.94%. With `CN(Cc1n[nH]c(=O)n1Cc1ccco1)S(C)(=O)=O`, the “Percent Effect” value is given as 13.53%. The figure for `Cc1nc(N2CCC3(CCCN(C(C)C)C3=O)C2)c2sccc2n1` (stereo not drawn) is -8.987%.

On to `CN(C)c1ccc(C(=O)N2CCN(Cc3cscn3)CC2)cn1`, for which the “Percent Effect” value was 116%. The figure for `Cc1ccc(N2CCCC(NC(=O)Nc3cnn(C)c3)C2=O)cc1` (stereo not drawn) is 10.21%; for `COc1ccccc1CCNC(=O)CNC1CCc2nc(C)nn2C1` (stereo not drawn) it is -4.852%. The figure for `CCOc1ccc(CC(CNC(=O)c2ccc(C)o2)C(N)=O)cc1` (stereo not drawn) is -14.58%; for `CN1[C@H]2CC[C@@H]1CN(C(=O)c1ccc(-c3ccccc3)[nH]1)CC2` it is 114.3%.

Regarding `O=C(NC1CC1)[C@@H]1CCO[C@@H]2CCN(C3CCOCC3)C[C@@H]21.O=C(O)C(F)(F)F`, the “Percent Effect” value was -4.22%.

On to `CCc1n[nH]c(SCC(=O)N2C[C@@H]3CC[C@H](C2)N(CC=C(C)C)C3)n1`, for which the “Percent Effect” value is on record as 12.53%. Then `N#Cc1ccc(N2CCC3(CC2)CC(OCc2cccnc2)CO3)cc1.O=C(O)C(F)(F)F` (stereo not drawn), with 6.886%. The figure for `COc1cc(CN2CC(=O)N(c3ccc(C)cc3)CC2C)cc(OC)c1` (stereo not drawn) is -3.228%. Then `Cc1ccc2c(c1)nc1n2[C@@H](CNC(=O)c2ccccn2)COC1`, with 6.729%.

For `Cc1ccccc1C1(CNC(=O)c2cccc(S(C)(=O)=O)c2)CC1`, the “Percent Effect” value was 2.045%. Regarding `COc1ccc(C(C)N2CCC(CNC(C)=O)CC2)cc1Cl` (stereo not drawn), the “Percent Effect” value is listed as 4.452%. Then `CCC(=O)N1CCC2(COCc3c(C)nc(N(C)C)nc32)C1` (stereo not drawn), with 5.169%. Then `Cc1sc(NC(=O)CN(C)S(C)(=O)=O)c(C#N)c1C`, with 5.3%; and `Cc1nc2ccnn2c(C)c1CCC(=O)N1CCN(C2CC2)CC1`, with 0.559%. The figure for `Cc1oncc1C(=O)N1CCC2(CC1)CC(N1CCOCC1)C2.O=C(O)C(F)(F)F` is 99.49%; for `COc1ccnc(N2C[C@@H](NS(=O)(=O)N(C)C)[C@H](C(C)C)C2)n1` it is 1.494%; for `OCCC1CN(c2nc(-c3ccncc3)nc3c2CCNCC3)CCO1` (stereo not drawn) it is -20.05%.

`CCCSCC(=O)NS(=O)(=O)c1ccc2c(c1)OCCO2`: the “Percent Effect” value is given as -7.969%. Then `O=C(O)C(F)(F)F.O=C(O)C(F)(F)F.O=C(O)C(F)(F)F.c1cncc(CN2CCC3(CC2)CC(c2cccnc2)CO3)c1` (stereo not drawn), with 108.2%.

Turning to `COc1cc2c(nn1)CCN(Cc1noc(-c3ccccc3)n1)C2`, the “Percent Effect” value is -2.709%. Consider `CN(C)C(=O)N1C[C@@H](C(=O)NCc2ccco2)C[C@H]2OCC[C@H]21`, for which the “Percent Effect” value turned out to be 111.8%. The figure for `Cc1cc(C(N)=O)ccc1NC(=O)N1CCN(c2cccs2)CC1` is 1.471%; for `O=C(c1c[nH]c(=O)[nH]1)N1CCCC2(CCC(=O)N(C3CCCC3)C2)C1` (stereo not drawn) it is 5.666%.

In the case of `CN1CCN(c2nc(-c3cnn(C)c3)cs2)CC1`, the “Percent Effect” value is given as 4.898%.

Turning to `O=C(NC[C@H]1Cn2c(-c3ccccc3)cnc2CO1)C1CC1`, the “Percent Effect” value is -24.2%.

As for `Cc1cnccc1CN(C)C(=O)c1cccc(CCC(C)(C)O)c1`, the “Percent Effect” value is reported as 0.1694%.

As to `Cc1c(C(=O)NC2(C#N)CCCC2)nnn1-c1ccccc1Cl`, the “Percent Effect” value was -3.476%.

For `CN(CC(=O)NCc1cc2ccccc2o1)S(C)(=O)=O`, the “Percent Effect” value is reported as 6.61%. For `CCOc1cc(=O)n2c(c1C(=O)OCc1ccc(F)cc1)CCCC2`, the “Percent Effect” value is 95.56%. The figure for `Cc1ncsc1CN1C[C@@H]2COC[C@]2(C(=O)NCc2cccnc2)C1.O=C(O)C(F)(F)F.O=C(O)C(F)(F)F` is 4.251%. For the molecule `Cn1nc(CNC(=O)c2ccc3nsnc3c2)c2c1CCOC2`, the “Percent Effect” value was 120.7%. Then `Cc1nc(CNCC2CCCN2c2cccnn2)no1` (stereo not drawn), with 8.82%; and `CC(c1nccs1)N(C)C(=O)c1cc(CN(C)Cc2ccccc2)on1` (stereo not drawn), with -3.289%. Then `CC(=O)c1cccc(S(=O)(=O)N2CSCC2C(=O)NCC(F)(F)F)c1` (stereo not drawn), with 8.95%; and `O=C(CCc1n[nH]c2c1CCCC2)N1C[C@@H]2CC[C@H](C1)N(CC1CC1)C2`, with 3.665%; and `O=C(c1cccc(S(=O)(=O)NCCc2nccs2)c1)N1CCOCC1`, with -12.77%. The figure for `CCOCCCNC(=O)Cc1cccc(F)c1` is 2.614%.

Turning to `N#CCCN(CC1CCOC1)S(=O)(=O)c1cccc(Cl)c1` (stereo not drawn), the “Percent Effect” value is -9.345%.

For the molecule `CC(=O)Nc1ccc(-n2ccc3nc(N4CCCC4)ncc3c2=O)cc1`, the “Percent Effect” value was 4.031%. The figure for `COc1cccc(OCCCc2cc(C#N)ccn2)c1` is -11.05%; for `CC(C)CNC(=O)N1C[C@H]2CC[C@@]3(N=C(c4ccccc4)NC3=O)[C@H]2C1` it is -1.799%. Then `Cc1cncc(C2CCCN2CC(N)=O)n1` (stereo not drawn), with 143.4%; and `O=C(NC1CCN(Cn2nc(-c3ccccc3)oc2=O)CC1)C1CC1`, with 15.64%; and `O=C(O)C(F)(F)F.O=C([C@H]1CCCO1)N1CCN(CCn2cccn2)c2ncccc2C1`, with 108.8%.

Regarding `CN(C)C(=O)CN1CCC2(CCCN(Cc3ccoc3)C2)C1=O` (stereo not drawn), the “Percent Effect” value was -23.42%. Then `Cl.O=C1C(NCc2ccc3c(c2)CCO3)CCN1Cc1ccccc1` (stereo not drawn), with -4.636%; and `Cn1c(=O)[nH]c(=O)n2c(CC(=O)Nc3c(Cl)cccc3Cl)cnc12`, with 100.8%; and `Cc1nc(N2C[C@@H](CN3CCCN(C)CC3)[C@@H](CO)C2)c2ccsc2n1`, with 13.06%. Then `COC1COC2(CCN(C(=O)c3cnc(C)cn3)CC2)C1` (stereo not drawn), with 14.55%; and `Cn1cnnc1C1CCCN(C(=O)NCc2ccccc2)C1` (stereo not drawn), with -1.027%. Then `COc1ccc(S(=O)(=O)N2CCC[C@@H]3CN(C(=O)C4CC4)C[C@@H]32)cc1`, with 61.28%; and `CC1=C(c2ccc(C)cc2)S(=O)(=O)N=C1N1CCc2ccccc21`, with 130.8%; and `CCN1CCC2(CC1)CC(NC(=O)c1c[nH]cn1)c1ccccc1O2` (stereo not drawn), with -7.488%. With `Fc1ccc(N2CCC3(CC2)CC(OCc2cccnc2)CO3)cc1.O=C(O)C(F)(F)F` (stereo not drawn), the “Percent Effect” value was -13.34%. Then `Cc1cc(-n2cnnn2)n2ncnc2n1`, with 118.9%; and `Cc1ncsc1CN1CC[C@H](O)[C@@H](n2cnc3c(N)ncnc32)CC1`, with 93.47%. With `CCc1nc(CN(C)C(=O)c2cc(CN(CC)CC)c(CC)o2)no1`, the “Percent Effect” value stood at 113.6%. Turning to `CN(CC1CC1)C(=O)Cc1csc(-c2ncccn2)n1`, the “Percent Effect” value was -2.04%. Then `CN(Cc1ccc(F)cc1)CC1(O)CCN(C(=O)c2ccccn2)C1` (stereo not drawn), with 129.8%; and `Cc1cc(C)nc(CCNc2nccc(CCC(F)(F)F)n2)n1`, with -9.076%; and `CC(CO)CNC(=O)c1cc2cccc(F)c2o1` (stereo not drawn), with -10.54%. Then `CNc1ccc(CC2CCCN(C(=O)c3c(C)noc3C)C2)nn1` (stereo not drawn), with 118%; and `O=C(C1CCOCC1)N1C[C@H](OCc2cccnc2)[C@H]2COC[C@H]21`, with 112.8%; and `CC(O)c1cccc(N2CCC3(CC2)Nc2ccccc2NC3=O)n1` (stereo not drawn), with 0.04909%. For `Cc1cc(CN2CCC(C3CCN(Cc4cccnc4)CC3)C2)[nH]n1` (stereo not drawn), the “Percent Effect” value came out at -58.7%. The figure for `CCn1ncc2c1CN(CCc1cccc(Cl)c1)CC2COC.O=C(O)C(F)(F)F.O=C(O)C(F)(F)F` (stereo not drawn) is 128.6%.

In the case of `CC(C)NC(=O)C(c1ccccc1)N1CCn2c(nnc2C2CC2)C1` (stereo not drawn), the “Percent Effect” value is 0.9151%.

In the case of `CCc1c(C)nc2cc(C3CCN(Cc4cccnc4)C3)nn2c1O` (stereo not drawn), the “Percent Effect” value was 85.92%.

Take `Cc1cc(C(=O)N2CCn3nc(C(=O)NC4CC4)cc3C2)nc(C)n1`: the “Percent Effect” value is listed as 5.79%. Then `CCN(CC)C(CNCc1ccc(OC)c(F)c1)c1ccco1` (stereo not drawn), with 3.453%; and `CN(C)c1nc(N)nc(CSCCC(=O)Nc2cccc(Cl)c2)n1`, with 5.106%; and `CCN(C(c1cccnc1)c1ccc(F)cc1F)S(C)(=O)=O` (stereo not drawn), with -3.142%. The figure for `COc1c(CNC2CCc3cc(C)ccc32)c(C)nn1C` (stereo not drawn) is 196.3%.

`C[C@@H]1CN(C(=O)c2ccc(C#N)nc2)C[C@@]1(O)C1CC1`: the “Percent Effect” value came to -20.15%. Then `CC(C(=O)NCCN1CCCCCC1)n1cncn1` (stereo not drawn), with 6.754%; and `Cn1cnnc1C1CCCN(C(=O)NCCCn2cccn2)C1` (stereo not drawn), with 106.2%; and `CCCOC1CCCN(C(=O)c2cc(CN(CC)CC)c(CC)o2)C1` (stereo not drawn), with 92.62%.
